# Reference: PubChem BioAssay (NCI)
# About 79,000 compounds went through this panel and 15% of them were active in at least one assay; those are over-represented in the sample as a whole. A number with no mark means an inactive call. Activity calls are given as the source filed them. No stated cut-off is given here; in the data, active means growth inhibition above about 70%; inactive means the rest.
# Assays:
# [1] = NCI Yeast Anticancer Drug Screen. Data for the rad50 strain (AID 155);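 further: 0% = growth of vehicle-only cultures of the same strain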; settings: S. cerevisiae rad50 strain growth inhibition; at 50.0 µM; hits give high values
# Outline: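 Readout: growth inhibition relative to vehicle-treated cultures. Compound exposure was carried out in a genetically defined yeast strain deficient in DNA damage repair.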
# [2] = NCI Yeast Anticancer Drug Screen. Data for the mec2-1 strain (AID 157); settings: S. cerevisiae mec2-1 strain, at 50.0 µM, hits give high values
# Outline: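 Growth inhibition is read against vehicle-treated controls after compound exposure of the mec2-1 yeast strain, which is defective in DNA damage repair or cell cycle control.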
# [3] = NCI Yeast Anticancer Drug Screen. Data for the sgs1 mgt1 strain (AID 161);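 further: 0% = growth of cultures given vehicle only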; settings: S. cerevisiae sgs1 mgt1 strain, at 50.0 µM, hits give high values
# Outline: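 This yeast growth screen uses a strain with defined DNA-repair lesions; compound-treated growth is compared with vehicle-treated growth.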
# [4] = NCI Yeast Anticancer Drug Screen. Data for the cln2 rad14 strain (AID 165);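 further: 0% = growth equal to vehicle treated cultures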; settings: S. cerevisiae cln2 rad14 strain, at 50.0 µM, hits give high values
# Outline: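 Growth inhibition, relative to vehicle-treated controls, is the read-out. The test organism is a yeast strain with defined genetic alterations, cln2 rad14.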
# [5] = NCI Yeast Anticancer Drug Screen. Data for the bub3 strain (AID 167); settings: S. cerevisiae bub3 mutant strain, at 50.0 µM, hits give high values
# Outline: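 Readout: yeast growth inhibition, expressed relative to vehicle-only wells. The test organism is a mutant strain from a panel with lesions in DNA repair or checkpoint genes.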
# [6] = NCI Yeast Anticancer Drug Screen. Data for the mlh1 rad18 strain (AID 175); settings: S. cerevisiae mlh1 rad18 strain growth inhibition; at 50.0 µM; hits give high values
# Outline: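 Cells of a genetically altered yeast strain, deficient in DNA damage repair, were treated with compound. Their growth was then compared with that of vehicle-treated cultures to give inhibition.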
Compound,growth inhibition [1],growth inhibition [2],growth inhibition [3],growth inhibition [4],growth inhibition [5],growth inhibition [6]
Cc1[nH]n(-c2nc(-c3ccccc3)cc(=O)[nH]2)c(=O)c1CCO,-11.8%,-31.5%,-25.9%,10.8%,-7.1%,-13.2%
Cc1ccccc1S(=O)(=O)NSc1ccccc1[N+](=O)[O-],28.2%,-5.25%,33%,1.85%,-12.8%,25.7%
[N-]=[N+]=Nc1cc(=O)n(-c2ccccc2)c(=O)n1-c1ccccc1,9.5%,8.75%,13.3%,21.6%,10.3%,32.2%
C(=Nc1ccccc1-c1ccccc1N=Cc1ccccc1)c1ccccc1,7.6%,7.3%,-1.25%,7.2%,-7.75%,-17.9%
COc1ccccc1NC(=O)CC(=O)n1nc(-c2ccccc2)c(N=Nc2ccccc2[N+](=O)[O-])c1-c1ccccc1,-0.4%,-15.5%,27.9%,0.5%,25.3%,15.5%
O=S(=O)(O)NNc1ccc(N=Nc2ccccc2)cc1,0.2%,-12.9%,-3.95%,11.3%,-0.75%,4.75%
COc1ccc(-c2c(C#N)c(-c3ccccc3)n(NS(=O)(=O)c3ccccc3)c(=O)c2C#N)cc1,-0.05%,40.7%,30.4%,8.45%,32.6%,42.1%
O=C1c2cc(CCl)sc2C(=O)c2ccsc21,88.9% (active),89.3% (active),89.5% (active),89.8% (active),87.6% (active),83.2% (active)
Cc1cnc(Sc2ncccn2)c([N+](=O)[O-])c1,-7.05%,-15%,-2.1%,-28.4%,-31.1%,-17.9%
CCCCOC(=O)/C(CC(=O)C=C(C)C)=N\NS(=O)(=O)c1ccc(C)cc1,1.75%,-14.1%,-10.5%,5.3%,-8.5%,-5.75%
CNC(=O)OCCCCCCCCCCOC(=O)NC,2.8%,-0.1%,6.2%,-23.7%,-17.9%,4.65%
CC(C)(NC(=O)OC12CC3CC(CC(C3)C1)C2)C(=O)O,-11.1%,-20.1%,3.1%,-12.6%,3.45%,-5.35%
CC(C)n1c(=O)nc(-c2ccccc2)c2cc3c(cc21)OCO3,27.3%,18.8%,51.4%,7%,47.9%,8.65%
COc1cc(C(c2cc3c(cc2O)OCO3)N2CCCC2)cc(OC)c1OC (stereo unspecified),-13.2%,17.9%,-13.9%,13%,-5.3%,-7.85%
COC(=O)C(=O)Cc1nc2ccccc2s1,6.25%,1.35%,6.15%,-29.8%,-7.3%,7.3%
CC(COc1ccc(Cl)cc1)OS(=O)(=O)CCCl (stereo unspecified),14.3%,13%,-16.1%,-16.1%,-1.1%,-4.65%
CC(=O)N(C)C,-9.9%,-2.05%,12.9%,6%,-2.3%,-6.5%
C/C(=N/NC(=O)c1ccccc1)C(=O)c1ccccc1,-4.4%,-12.2%,-2.65%,-1.2%,6%,-0.15%
CC(C)(C)C1=CC(=C2C(=O)C(=O)c3ccccc3C2=O)C=C(C(C)(C)C)C1=O,-3.2%,-22.2%,-12.7%,6.85%,22.4%,-21.5%
CC1=C(c2cc(C(=O)Nc3nccs3)nc(NC#N)n2)Sc2ccccc2N1,-9.2%,5.4%,-8.65%,15.2%,4.5%,10.3%
CCC(=O)C(CC)Cc1ccc(OC)c(OC)c1 (stereo unspecified),1.4%,-15.9%,-11.8%,-5.55%,6.55%,2.25%

Compound,growth inhibition [1],growth inhibition [2],growth inhibition [3],growth inhibition [4],growth inhibition [5],growth inhibition [6]
O=C1C[C@@]23CCC4(CC2=CCC[C@H]3O1)OCCO4,-16.9%,-19.6%,3.2%,14.7%,17.5%,-12.3%
ClCC1OC1CCl (stereo unspecified),22.1%,3.05%,1.1%,-10.6%,9.8%,1.95%
Cc1cccc2nc(-c3ccccn3)n(CCc3ccccn3)c12,-5.2%,5.35%,1.65%,-18.5%,-8.2%,17.2%
Cc1c([N+](=O)[O-])cc(C(C)(C)C)c(OC(=S)N(C)C)c1[N+](=O)[O-],26.9%,23.4%,-1.75%,18%,14.7%,0.7%
CCc1c(Cl)c(Cl)c(Cl)c(Cl)c1Cl,2.95%,2.35%,4.15%,-42.5%,-2.9%,13.8%
O=C(OC1COC(n2c(=O)oc3cc(Br)c(Cl)cc32)C(OC(=O)c2ccccc2)C1OC(=O)c1ccccc1)c1ccccc1 (stereo unspecified),4.55%,-2.25%,-8.15%,-3.05%,4.85%,14.4%
CC(O)C(=O)NN (stereo unspecified),0.75%,-17.7%,-4.95%,-13.6%,-4.65%,9.4%
O=C(CSc1nnc(Cc2ccccc2)o1)Nc1cccc([N+](=O)[O-])c1,20.6%,5.1%,12.1%,-10.3%,-8.4%,-17%
O=C1OC(=O)c2c(Cl)c(Cl)c(Cl)c(Cl)c21,8.55%,-0.15%,23.9%,-34.9%,-6.25%,2.5%
O=C(OCC(Cl)(Cl)Cl)N1[C@@H]2C=C[C@@H](N1C(=O)OCC(Cl)(Cl)Cl)[C@@]13CCCCC21O3 (stereo partly specified),-55.7%,5.15%,0.45%,1.8%,-4.95%,1.65%
COc1cc(C)oc(=O)c1,-6.1%,6.15%,-2.45%,-16.6%,8.1%,3.3%
c1cncc(-c2c3ccccc3cc3ccccc23)c1,22.3%,-16%,2.8%,-8.5%,4.8%,5.1%
CCCCNC(C(=O)c1ccccc1)c1ccccc1 (stereo unspecified),4.85%,17.1%,0.45%,-16.6%,13.9%,26.4%
Cn1c(=O)c2c(ncn2-c2ccc(N)cn2)n(C)c1=O,-7.1%,-4.55%,-7.15%,9.45%,11.2%,4.1%
Cc1c2cnccc2c(C)c2c1c1ccccc1n2CCCCCCCl,94.5% (active),69%,49.8%,66%,95.7% (active),98.5% (active)
Cc1cccc(C(N)=O)c1,22.6%,6.7%,3.3%,-4.75%,8.95%,32.9%
C=C(C)CBr,-17.1%,-7.55%,-5.95%,5.35%,-5.45%,-3.5%
OCC(O)C(O)C(O)C(O)CNC(CO)(CO)CO (stereo unspecified),9.9%,13.3%,18.6%,-1.45%,16.6%,27.5%
Cc1cccc(C2(C(=O)O)CCCC2)c1,14.7%,-5.2%,15.9%,39%,24.3%,35.4%
Cc1ccc(C(C)(C)C)c2oc(=O)cc(C)c12,20.2%,8.75%,12.9%,5%,5.05%,19.8%
